Screening results as filed in PubChem BioAssay.
AmpC no deterg = AmpC beta-lactamase inhibition without detergent | P00811 | Potency, µM (top dose mostly 57.1 µM), without a hit: top-dose activity change, negative = inhibition, most hits filed as inhibitors | 0.52% of 330,000 active | AmpC nitrocefin hydrolysis, absorbance 480 nm, 0.0001% Triton;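 also: plate controls were no compound for no effect and no enzyme for full effect; nearly all actives have a fitted effect of over 20% in size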
Target sequence (P00811 whole entry, looked up): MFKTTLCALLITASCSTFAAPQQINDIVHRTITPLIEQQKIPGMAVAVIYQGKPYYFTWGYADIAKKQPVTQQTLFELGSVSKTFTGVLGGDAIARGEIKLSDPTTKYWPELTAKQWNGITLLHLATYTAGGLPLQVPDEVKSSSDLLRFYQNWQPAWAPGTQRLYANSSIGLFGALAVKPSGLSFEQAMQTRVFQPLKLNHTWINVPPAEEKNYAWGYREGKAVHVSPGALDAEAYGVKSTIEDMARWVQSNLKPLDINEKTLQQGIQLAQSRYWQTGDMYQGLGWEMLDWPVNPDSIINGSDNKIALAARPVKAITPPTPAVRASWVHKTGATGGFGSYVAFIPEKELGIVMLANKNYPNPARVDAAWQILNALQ
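20 mM phosphate pH 7.0 + 0.01% (detergent screen) or 0.0001% Triton X-100; 5.3 nM AmpC reagent; cpd preinc 15 min RT; nitrocefin (800 uM stock) to start; A480 q20 s × 4 min; Activity was normalised to no-enzyme and no-compound control wells.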
Sm TGR inh = blocks Schistosoma mansoni thioredoxin glutathione reductase; Q962Y6; purified TGR, DTNB reduction, TNB absorbance 405 nm; Potency, µM (top dose mostly 114 µM), for inactives: top-dose activity change, negative = inhibition, usual class: inhibitors; 3% of 360,000 active; AID 485364; also: nearly all actives have a fitted effect of over 60% in size
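TGR 20 nM + NADPH 100 uM (dispensed conc.), cpd preinc 15 min RT; start with NADPH (500 uM addition) then DTNB (15 mM addition). Kinetic TNB absorbance, 405 nm filter. Four-parameter Hill fit across titration.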
FBPA Giardia inh = Giardia lamblia aldolase inhibition; 0.71% of 290,000 active; AID 2451; purified Giardia FBPA; A8B2U2; Potency, µM (top dose mostly 59.6 µM), for inactives: top-dose activity, negative = inhibition, usual class: inhibitors; also: nearly all actives have a fitted effect of over 55% in size
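40 nM FBPA preincubated 10 min at RT with compound (up to 57.5 uM final), then substrate plus GAPDH/TPI/NAD/arsenate coupling and diaphorase/resazurin added. Fluorescence read after 20 min at RT, 525/598 nm.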
AmpC inh detg = blocks E. coli AmpC beta-lactamase in detergent assay; P00811; AmpC hydrolysis of nitrocefin, absorbance 480 nm, 0.01% Triton; Potency, µM (titrated, usually from 114 µM), without a hit: top-dose activity change, negative = inhibition, most hits filed as inhibitors; 0.041% of 370,000 active; AID 485294;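 also: 0% = no-compound wells and -100% = no-enzyme wells; nearly all actives have a fitted effect of over 25% in size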
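20 mM phosphate pH 7.0 + 0.01% (detergent screen) or 0.0001% Triton X-100; 5.3 nM AmpC reagent; cpd preinc 15 min RT; nitrocefin (800 uM stock) to start; A480 q20 s × 4 min; Activity was normalised to no-enzyme and no-compound control wells.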
RE007 growth inh = less growth of the S. pombe RE007 Vpr strain. AID 651644. S. pombe RE007 Vpr strain, BacTiter-Glo ATP luminescence, 24 h. 0.21% of 360,000 active. Potency, µM (series often up to 92.2 µM), without a hit: top-dose activity change, negative = less growth, actives largely listed as inhibitors; active = well fitted falling curve with a large enough effect; inconclusive = small, poorly fitted or top-dose-only effect; inactive = no such curve, though single readings can be large or run the other way; also: nearly all actives have a fitted effect of over 50% in size
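Fission yeast RE007 carrying one integrated HIV-1 vpr copy, seeded at OD 0.01 in PMG+AL medium with 23 nL pinned compound. Grown 24 h at 30 degrees; viability read by BacTiter-Glo luminescence after 5 min.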
* marks the source's active call; other numbers are inactive results; ? = inconclusive; / = no result shown; [ ] = dose if it differs, or a comment. A selection: hits, their analogues and other compounds. The true share with any hit is near 3.4%. Unless noted, calls follow the shape of the dose curve; as a rule, active = well fitted curve in the direction sought with a large enough effect; inconclusive = small, poorly fitted or top-dose-only effect, or another doubt; inactive = no such curve, though single readings can be large; an effect the other way counts as inactive or inconclusive. Unless noted, % is scaled to controls: 0 for no effect and ±100 for the full control effect; potency is read from the fitted curve at half-maximal effect.

SMILES | AmpC no deterg | Sm TGR inh | FBPA Giardia inh | AmpC inh detg | RE007 growth inh
COc1ccc2nc(C)cc(SCC(=O)N/N=C/c3ccc(O)cc3O)c2c1 | -24.8% | 4.5% | -9.8% | 0.7% | 16.2%
Cc1cc(C)c(S(=O)(=O)/N=C2/C=C(SCC(=O)O)C(=O)c3ccccc32)cc1C | 15.8µM* | 3.55µM* | 15.8µM* | 1.0% | ?
C=CCN1c2ccc(Br)cc2C(=O)CS1(=O)=O | 3.98µM* | -0.2% | / | -1.3% | 1.0%
CCCCSc1nc(O)c(C2OC(=O)c3c2ccc(OC)c3OC)c(=O)n1-c1ccccc1 (centres undefined) | -32.5% | 8.91µM* | 19.3% | -11.5% | -2.0%
Nc1ccc(C(=O)Oc2ccc([N+](=O)[O-])cc2)c(O)c1 | -24.6% | 28.2µM* | -14.2% | 0.0% | /
CCOC(=O)c1cc2nc(OCC)nc(OCC)c2[nH]1 | / | / | / | / | -9.9%
CC12CC3(C)CC(C)(C1)CC(C(=O)NC1=NCCS1)(C2)C3 | / | / | / | / | 25.1µM*
C/C(=N\Nc1ccc([N+](=O)[O-])cc1)c1ccc(C#N)cc1 | -26.6% | -0.5% | -1.2% | 3.5% | 17.4%
O=c1c2cc(NC(=S)NCc3cccnc3)ccc2nc2n1CCCCC2 | -23.4% | 56.2µM* | -12.1% | -2.4% | -7.4%
Cc1ccc(NC(=S)N(CCCN2CCN(C)CC2)Cc2cccs2)cc1C | 110.0% | 12.2% | 2.0% | -3.0% | 5.5%
CCOc1ccccc1NC(=O)CC1(CC(=O)N2CCOCC2)CCCC1 | -6.5% | 39.8µM* | / | -11.4% | 6.4%
CC(C)(C)C1=C(C#N)C(c2ccc3c(c2)OCO3)C(C#N)=C(N)O1 (centres undefined) | -36.4% | 2µM* | ? | -10.7% | 6.6%
OC(C#CCN1CCCC1)(c1ccccc1)c1cccnc1 (centres undefined) | -26.6% | 31.6µM* | ? | -3.8% | -5.1%
CC1(C)Cc2c(C#N)c(NCCO)nc(-c3ccco3)c2CO1 | 19.9% | 3.55µM* | 0.1% | 5.1% | -12.8%
COc1ccc(C2C=C(c3ccc(C)cc3)Nc3ncnn32)cc1 (centres undefined) | -5.5% | 28.2µM* | -19.7% | -4.3% | -21.4%
COc1ccc(N=C2SC(CC(=O)Nc3ccc(F)cc3)C(=O)N2Cc2ccco2)cc1 (centres undefined) | -18.9% | ? | -3.8% | ? | -16.5%
Cc1cc(NS(=O)(=O)c2ccc(NC(=O)c3ccccc3C)cc2)no1 | -5.6% | -1.6% | -1.8% | -9.3% | -1.3%
CCOC(=O)c1c(CCl)nc2ccccc2c1-c1ccccc1 | -40.6% | 25.1µM* | -8.3% | -6.4% | -9.5%
CC(=O)Nc1cccc(-c2ccnc3c2CC(C(=O)Nc2cccc(OC(F)(F)F)c2)O3)c1 (centres undefined) | / | / | / | / | -0.6%
Cc1ccc(-n2ncc(C(=O)NCc3cccs3)c2C2CCN(C(=O)OC(C)(C)C)CC2)cc1 | / | 0.7% | / | 16.3% | /
CCN(CC)CCN1C(=O)c2ccccc2NC1c1cc(OC)c(OC)c(OC)c1 (centres undefined) | -7.6% | -11.9% | 0.2% | ? | -5.8%
O=C(Cn1c(CC(=O)N2CCOCC2)nc2ccccc21)Nc1ccc2c(c1)OC(F)(F)O2 | 93.3% | 2.2% | 14.8% | 0.3% | -2.3%
Cc1ccc(CC(=O)Nc2ccc3c(c2)N(C)C(=O)c2ccccc2S3)cc1 | / | 1.2% | / | -0.8% | /
C=C(C)C1CC=C(C)/C(=N/Nc2ccccc2[N+](=O)[O-])C1 (centres undefined) | -14.7% | ? | -0.8% | -3.9% | -4.4%
COC(=O)CCC(=O)OC1(C)C(=O)C2=CN(CCN3CCOCC3)C(c3ccc(OC)cc3)=CC2=C(Br)C1=O (centres undefined) | 187.5% | ? | 0.561µM* | -2.2% | /
O=C(CCC1COc2ccccc2O1)NCc1ccco1 (centres undefined) | -29.1% | 39.8µM* | -2.0% | -10.1% | 0.4%
CCC1(c2ccc(C)cc2)NC(=O)N(CC(=O)Nc2cccc(S(=O)(=O)N3CCCC3)c2)C1=O (centres undefined) | -38.1% | -1.7% | / | 1.8% | 11.1%
C=CCOC(=O)C1=C[C@@H](c2ccc(Br)cc2)C[C@@H](OCc2ccc(CO)cc2)O1 | -1.2% | ? | 0.6% | 0.0% | -3.1%
